According to PubChem BioAssay (Tox21):
A number with no mark means an inactive call. Records with an inconclusive call do not appear. Entries that show only a call come without a potency. The source made the active and inactive calls. Unless noted, the call rests on the fitted dose curve; in most records, active means well fitted curve in the direction sought with a large enough effect in the repeat runs; inconclusive means weak or mixed curves; inactive means no such curve, though single readings can be large; an effect the other way counts as inactive or inconclusive.

Assays:
[1] = qHTS assay to identify small molecule HDAC inhibitors (AID 1259364);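 further: wild-type HCT-116 cells with endogenous class I/II HDAC activity; top concentration of the series differs between compounds; nearly all actives have a fitted effect of over 45% in size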
Procedure, shortened: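 Quantitative high-throughput format: overnight-seeded HCT-116 cells got compounds for 2 hr at 37C; HDAC-Glo I/II reagent added, 30 min RT, luminescence measured.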

[2] = qHTS assay to identify small molecule HDAC inhibitors - cell viability counter screen (AID 1259365); further: series mostly up to about 92 µM; nearly all actives have a fitted effect of over 50% in size
Procedure, shortened: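 To flag cytotoxic hits, 1,500 wild-type HCT-116 cells per well, plated the day before, receive test compounds for 2hr at 37 C before CellTiter-Glo reagent and a luminescence read.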

[3] = qHTS assay to identify small molecule agonists of the sonic hedgehog signaling (Shh) pathway - cell viability counter screen (AID 1259366); further: nearly all actives have a fitted effect of over 50% in size
Procedure, shortened: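 Fluorescence from CellTiter-Fluor reports live cells in this counter screen. NIH/3T3-derived Gli1-Luc reporter cells receive test compounds for 24hr at 37C; reagent goes in at 23hr.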

[4] = qHTS assay to identify small molecule antagonists of the sonic hedgehog signaling (Shh) pathway - cell viability counter screen (AID 1259367); further: nearly all actives have a fitted effect of over 55% in size
Procedure, shortened: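 CellTiter-Fluor signal in conditioned medium-stimulated 3T3 Gli1-Luc cells, 23 hr compound exposure, 37C.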

[5] = qHTS assay to identify small molecule agonists of the sonic hedgehog signaling (Shh) pathway (AID 1259368; calls by dose curve;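 further: NIH/3T3-derived 3T3Gli1-Luc cells carrying a stable Gli1-driven firefly luciferase reporter; series mostly up to about 92 µM; nearly all actives have a fitted effect of over 15% in size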)
Procedure, shortened: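 Quantitative high-throughput format using a Gli1-driven firefly luciferase reporter line derived from NIH/3T3 cells. After a 24 hr compound treatment at 37 C and 5% CO2, luminescence reported Gli1 response element activity.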

[6] = qHTS assay to identify small molecule antagonists of the sonic hedgehog signaling (Shh) pathway (AID 1259369; calls by dose curve; further: nearly all actives have a fitted effect of over 45% in size; further: potency means the concentration at half of the fitted maximal effect)
Procedure, shortened: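 Stable Gli1-Luc reporter NIH/3T3 clone; quantitative HTS in stimulated mode with conditioned medium. Luminescence measured after 24hr compound treatment at 37 C.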

[7] = qHTS assay to identify small molecule agonists of the androgen receptor (AR) signaling pathway in the presence of an antagonist - cell viability counter screen (AID 1259379);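 further: MDA-kb2 human breast cancer cells carrying an MMTV luciferase reporter; series mostly up to about 92 µM; nearly all actives have a fitted effect of over 25% in size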
Procedure, shortened: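 Nilutamide-containing (3.0uM final) MDA-kb2 cultures, 3,000 cells/well, were treated with compounds across 15 concentrations. After 16 hr at 37C with no CO2, cell viability was determined by CellTiter-Fluor fluorescence in the luciferase assay wells.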

[8] = molecular target: Estrogen receptor (Homo sapiens) (UniProt P03372); assay: qHTS assay to identify small molecule agonists of the estrogen receptor alpha (ER-alpha) signaling pathway in the presence of an antagonist (AID 1259383; calls by dose curve; further: top concentration of the series differs between compounds; nearly all actives have a fitted effect of over 15% in size)
Procedure, shortened: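 Readout was ERE-driven luciferase luminescence in VM7Luc4E2 cells, which express full-length ER-alpha endogenously. Compounds were tested at 15 concentrations for 22hr alongside 10.0nM ICI-182,780 (final concentration).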

[9] = qHTS assay to identify small molecule agonists or antagonists of the thyroid stimulating hormone receptor (TSHR) signaling pathway - wild type cell line counter screen (AID 1259384; calls by dose curve)
Procedure, shortened: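 Counter screen in untransfected Hek293: compounds (15-point titration, triplicate) plus phosphodiesterase inhibitor Ro20-1724 added after 18 h plating; 30 min RT. Intracellular cAMP via competitive d2/cryptate immunoassay, 1 h incubation.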

[10] = molecular target: Thyrotropin receptor (Homo sapiens) (UniProt P16473); assay: qHTS assay to identify small molecule antagonists of the thyroid stimulating hormone receptor (TSHR) signaling pathway (AID 1259385; calls by dose curve; further: nearly all actives have a fitted effect of over 20% in size)
Procedure, shortened: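 Antagonist mode: compound-treated TSHR-expressing HEK293 cells were stimulated with 1.5 ng/mL TSH (final) in presence of Ro20-1724 for 30 min at RT. HTRF cAMP detection after 1 h; each compound tested at 15 concentrations, triplicate.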

[11] = qHTS assay to identify small molecule agonists of the estrogen receptor alpha (ER-alpha) signaling pathway in the presence of an antagonist - cell viability counter screen (AID 1259386);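 further: series mostly up to about 92 µM; cells exposed to compounds for 22 h at 37 °C before the viability read; nearly all actives have a fitted effect of over 30% in size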
Procedure, shortened: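 In this counter screen, compound effects on VM7Luc4E2 viability were tested in the presence of the antagonist ICI-182,780 at 10.0nM final. Compounds were dosed at 15 concentrations, exposure lasted 22hr, and the CellTiter-Fluor signal was read.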

[12] = molecular target: Progesterone receptor (Homo sapiens) (UniProt P06401); assay: qHTS assay to identify small molecule antagonists of the progesterone receptor (PR) signaling pathway (AID 1346795; active means well fitted inhibition curve with a large enough effect in the signal ratio in the repeat runs, not every such curve was filed as active; the % refers to the signal ratio; further: potency means the concentration at half of the fitted maximal effect)
Procedure, shortened: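 Screening used a GripTite HEK293T line with PR-responsive UAS-beta-lactamase. Cells were challenged with compound in the presence of 1 nM R5020 final for 16 hr at 37C; B/G FRET substrate, 2 hr room temperature, fluorescence.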

[13] = qHTS assay to identify small molecule agonists of the estrogen receptor beta (ER-beta) signaling pathway - cell viability counter screen (AID 1259380); further: nearly all actives have a fitted effect of over 30% in size
Procedure, shortened: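 Steps: plate ER-beta-UAS-bla HEK293T cells, rest 6 hr; add compounds in DMSO; incubate 16 hr at 37C, 5% CO2; add FRET substrate 2 hr; add CellTiter-Glo, wait 30 min at room temperature; read luminescence.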

[14] = qHTS assay to identify small molecule antagonists of the progesterone receptor (PR) signaling pathway - cell viability counter screen (AID 1346798); further: series mostly up to about 92 µM; nearly all actives have a fitted effect of over 50% in size
Procedure, shortened: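 Measures cytotoxicity in parallel with the PR antagonist reporter read: HEK293T PR-UAS-bla cells get compound and R5020 for 16 hr, and remaining viable cells are quantified by CellTiter-Glo luminescence.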

[15] = qHTS assay to identify small molecule agonists of the progesterone receptor (PR) signaling pathway - cell viability counter screen (AID 1346799; calls by dose curve; further: nearly all actives have a fitted effect of over 45% in size)
Procedure, shortened: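 Using the same plates as the PR reporter screen, HEK293T PR-UAS-bla cells received compounds for 16 hr at 37C and were then lysed with CellTiter-Glo; luminescence was read 30 min later at room temperature.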

[16] = qHTS assay to identify small molecule antagonists of the TGF-beta/Smad signaling pathway - cell viability counter screen (AID 1346824); further: nearly all actives have a fitted effect of over 50% in size
Procedure, shortened: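 Cytotoxicity counter-screen run in the same wells as the beta-lactamase Smad reporter read: CellTiter-Glo luminescence after 30 min at room temperature. HEK 293T SBE-bla cells had 5 hr compound exposure at 37 C with TGF-beta1 (0.25 ng/mL stock).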

[17] = molecular target: Estrogen receptor beta (Homo sapiens) (UniProt Q92731); assay: qHTS assay to identify small molecule agonists of the estrogen receptor beta (ER-beta) signaling pathway (AID 1259377; active means well fitted activation curve with a large enough effect in the signal ratio in the repeat runs, not every such curve was filed as active; the % refers to the signal ratio)
Procedure, shortened: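 Screening used GripTite ER-beta-UAS-bla cells held in 2% charcoal-stripped FBS medium. After overnight (16 hr) compound incubation at 37C, beta-lactamase activity was detected with a FRET substrate by fluorescence.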

[18] = molecular target: Estrogen receptor beta (Homo sapiens) (UniProt Q92731); assay: qHTS assay to identify small molecule antagonists of the estrogen receptor beta (ER-beta) signaling pathway (AID 1259378; active means well fitted inhibition curve with a large enough effect in the signal ratio in the repeat runs, not every such curve was filed as active; the % refers to the signal ratio)
Procedure, shortened: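 Antagonist mode: compounds added to beta-lactamase reporter HEK293T ER-beta-UAS cells stimulated with E2 (1nM final), 16 hr at 37C. LiveBLAzer B/G FRET substrate, 2 hours room temperature, fluorescence read-out.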

[19] = qHTS assay to identify small molecule antagonists of the estrogen receptor beta (ER-beta) signaling pathway - cell viability counter screen (AID 1259382);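 further: HEK293T cells carrying ER-beta-UAS-bla reporter stimulated with estradiol; series mostly up to about 92 µM; nearly all actives have a fitted effect of over 55% in size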
Procedure, shortened: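 Viability is scored by CellTiter-Glo luminescence (30 min, room temperature) in ER-beta-UAS-bla HEK293T wells already read for reporter fluorescence. Compound exposure lasts 16 hr at 37C alongside 1nM 17-beta-estradiol in charcoal-stripped serum medium.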

[20] = molecular target: Progesterone receptor (Homo sapiens) (UniProt P06401); assay: qHTS assay to identify small molecule agonists of the progesterone receptor (PR) signaling pathway (AID 1346784; calls by dose curve; further: nearly all actives have a fitted effect of over 30% in size)
Procedure, shortened: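 Seed PR-UAS-bla HEK 293T cells (2% charcoal-stripped FBS), incubate 6 hr at 37C; add compounds in DMSO, 16 hr at 37C; add LiveBLAzer B/G substrate, 2 hr RT; read fluorescence intensity.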

Chain of Estrogen receptor beta (Homo sapiens) (Q92731 whole entry, looked up): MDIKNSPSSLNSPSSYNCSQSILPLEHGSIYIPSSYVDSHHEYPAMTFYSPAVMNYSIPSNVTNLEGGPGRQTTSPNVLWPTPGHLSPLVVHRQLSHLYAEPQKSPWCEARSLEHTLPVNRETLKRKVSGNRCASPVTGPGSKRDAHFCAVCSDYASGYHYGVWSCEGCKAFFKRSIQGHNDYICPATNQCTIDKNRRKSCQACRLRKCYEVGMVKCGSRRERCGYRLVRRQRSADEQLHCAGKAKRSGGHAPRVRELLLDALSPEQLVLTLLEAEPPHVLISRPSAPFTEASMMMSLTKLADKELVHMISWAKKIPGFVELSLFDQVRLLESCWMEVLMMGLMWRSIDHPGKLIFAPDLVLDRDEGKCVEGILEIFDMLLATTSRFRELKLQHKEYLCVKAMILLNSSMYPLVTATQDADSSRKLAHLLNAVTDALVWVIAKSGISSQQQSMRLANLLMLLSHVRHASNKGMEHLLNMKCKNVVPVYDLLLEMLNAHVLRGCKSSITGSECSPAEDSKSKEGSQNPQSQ
Chain of Progesterone receptor (Homo sapiens) (P06401 whole entry, looked up): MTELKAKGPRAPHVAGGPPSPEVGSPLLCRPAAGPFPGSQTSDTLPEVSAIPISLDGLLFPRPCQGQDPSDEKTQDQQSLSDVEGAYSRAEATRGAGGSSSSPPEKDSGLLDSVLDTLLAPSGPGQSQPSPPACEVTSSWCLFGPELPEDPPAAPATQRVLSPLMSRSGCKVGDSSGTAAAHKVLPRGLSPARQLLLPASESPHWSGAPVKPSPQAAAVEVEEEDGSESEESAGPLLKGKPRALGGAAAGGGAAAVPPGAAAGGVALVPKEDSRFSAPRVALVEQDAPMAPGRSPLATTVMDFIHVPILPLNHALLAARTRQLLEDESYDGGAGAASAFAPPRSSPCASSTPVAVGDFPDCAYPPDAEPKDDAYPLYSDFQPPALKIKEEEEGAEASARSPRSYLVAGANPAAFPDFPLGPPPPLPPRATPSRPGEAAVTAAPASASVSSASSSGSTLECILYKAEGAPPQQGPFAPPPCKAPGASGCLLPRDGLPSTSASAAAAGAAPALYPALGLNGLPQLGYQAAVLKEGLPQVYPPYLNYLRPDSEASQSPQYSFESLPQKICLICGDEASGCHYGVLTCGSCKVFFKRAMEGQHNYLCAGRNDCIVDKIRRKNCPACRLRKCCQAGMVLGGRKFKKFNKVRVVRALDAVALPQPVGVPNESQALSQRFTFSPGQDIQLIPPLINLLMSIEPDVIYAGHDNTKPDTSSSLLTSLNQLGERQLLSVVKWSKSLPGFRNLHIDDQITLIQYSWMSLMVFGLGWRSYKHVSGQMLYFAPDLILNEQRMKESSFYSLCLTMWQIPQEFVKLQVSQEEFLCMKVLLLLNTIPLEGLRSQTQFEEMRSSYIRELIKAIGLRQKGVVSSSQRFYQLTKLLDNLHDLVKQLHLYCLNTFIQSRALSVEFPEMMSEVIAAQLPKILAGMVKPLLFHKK
Chain of Thyrotropin receptor (Homo sapiens) (P16473 whole entry, looked up): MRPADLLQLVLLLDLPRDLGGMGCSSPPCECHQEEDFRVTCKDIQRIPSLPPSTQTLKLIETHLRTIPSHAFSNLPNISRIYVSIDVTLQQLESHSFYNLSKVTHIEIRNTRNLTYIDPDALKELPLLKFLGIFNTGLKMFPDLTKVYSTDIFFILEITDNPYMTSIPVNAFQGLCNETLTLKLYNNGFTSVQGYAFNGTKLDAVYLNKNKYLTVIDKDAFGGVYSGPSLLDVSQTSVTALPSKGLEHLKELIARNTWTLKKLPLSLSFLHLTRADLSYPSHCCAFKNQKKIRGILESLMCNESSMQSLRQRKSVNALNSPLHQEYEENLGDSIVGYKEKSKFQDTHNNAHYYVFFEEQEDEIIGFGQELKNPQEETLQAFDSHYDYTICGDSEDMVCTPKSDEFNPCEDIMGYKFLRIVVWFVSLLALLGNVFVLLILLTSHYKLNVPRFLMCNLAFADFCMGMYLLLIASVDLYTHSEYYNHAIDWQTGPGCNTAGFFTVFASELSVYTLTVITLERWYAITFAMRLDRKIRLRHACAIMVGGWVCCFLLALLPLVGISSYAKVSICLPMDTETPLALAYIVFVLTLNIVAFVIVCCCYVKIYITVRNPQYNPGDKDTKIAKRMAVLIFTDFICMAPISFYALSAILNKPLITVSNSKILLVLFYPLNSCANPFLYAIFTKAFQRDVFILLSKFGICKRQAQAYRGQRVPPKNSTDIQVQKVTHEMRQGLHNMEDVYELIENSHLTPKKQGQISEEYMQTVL
Chain of Estrogen receptor (Homo sapiens) (P03372 whole entry, looked up): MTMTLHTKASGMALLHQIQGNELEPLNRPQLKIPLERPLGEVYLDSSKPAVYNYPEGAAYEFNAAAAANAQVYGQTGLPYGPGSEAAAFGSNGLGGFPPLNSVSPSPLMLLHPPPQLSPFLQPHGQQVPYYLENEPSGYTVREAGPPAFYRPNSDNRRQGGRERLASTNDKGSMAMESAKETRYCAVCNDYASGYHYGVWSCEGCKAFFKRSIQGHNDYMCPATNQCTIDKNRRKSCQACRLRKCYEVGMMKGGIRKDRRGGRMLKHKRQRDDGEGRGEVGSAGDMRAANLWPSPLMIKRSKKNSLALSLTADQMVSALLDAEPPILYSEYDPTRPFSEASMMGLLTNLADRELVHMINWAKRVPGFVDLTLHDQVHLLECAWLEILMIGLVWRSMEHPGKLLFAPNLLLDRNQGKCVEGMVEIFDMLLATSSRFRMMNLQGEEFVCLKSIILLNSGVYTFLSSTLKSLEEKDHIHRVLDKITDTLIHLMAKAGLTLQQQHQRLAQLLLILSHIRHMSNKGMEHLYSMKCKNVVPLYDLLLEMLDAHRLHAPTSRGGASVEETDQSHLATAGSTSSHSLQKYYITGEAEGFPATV

| Compound | Potency [1] | outcome [2] | Potency [3] | Potency [4] | outcome [5] | Potency [6] | Potency [7] | outcome [8] | outcome [9] | outcome [10] | Potency [11] | Potency [12] | outcome [13] | Potency [14] | Potency [15] | outcome [16] | Potency [17] | outcome [18] | outcome [19] | Potency [20] |
| --- | --- | --- | --- | --- | --- | --- | --- | --- | --- | --- | --- | --- | --- | --- | --- | --- | --- | --- | --- | --- |
| Oc1ccccc1Cc1ccccc1O | inactive | inactive | inactive | inactive | inactive | 30.6 µM (active) | inactive | inactive | inactive | inactive | inactive | 27.3 µM (active) | – | – | – | – | – | – | – | – |
| CCC1COC(=O)O1 (stereo not given) | inactive | inactive | inactive | inactive | inactive | inactive | – | inactive | inactive | inactive | inactive | inactive | inactive | inactive | inactive | inactive | – | – | – | – |
| C=CCOCC(CO)(COCC=C)COCC=C | inactive | inactive | inactive | inactive | inactive | – | inactive | inactive | inactive | inactive | inactive | inactive | inactive | – | inactive | inactive | inactive | inactive | inactive | – |
| CC(C)(CO)[C@@H](O)C(=O)NCCCO | inactive | inactive | inactive | inactive | inactive | – | inactive | inactive | inactive | inactive | inactive | inactive | inactive | inactive | – | inactive | inactive | inactive | inactive | inactive |
| CCCCOC(=O)C(=O)OCCCC | inactive | inactive | inactive | inactive | inactive | inactive | inactive | – | – | – | inactive | inactive | inactive | inactive | inactive | inactive | – | – | inactive | – |
| COc1cc(C=O)ccc1OC(=O)C(C)C | inactive | inactive | inactive | inactive | inactive | inactive | inactive | – | – | inactive | inactive | inactive | inactive | inactive | inactive | – | – | – | inactive | inactive |
| COC(OC)C(C)c1ccccc1 (stereo not given) | inactive | inactive | inactive | inactive | inactive | – | inactive | inactive | inactive | inactive | inactive | inactive | inactive | – | inactive | inactive | inactive | inactive | inactive | inactive |
| CCCCCCCCCCCCC | inactive | inactive | inactive | inactive | inactive | inactive | – | inactive | inactive | inactive | inactive | inactive | inactive | inactive | inactive | – | – | – | inactive | inactive |
